# Pf growth 48h: P. falciparum growth inhibition at 48 hours (one generation) | P. falciparum luciferase growth in erythrocytes, 48 h | Potency, µM (highest dose often 28.7 µM), without a hit: at the top dose activity change, negative = inhibition, hits mostly inhibitors | 5.9% of 310,000 active | AID 504832; note: potency is the fitted concentration of half-maximal effect; % is set by controls: 0 for no effect and ±100 for the full control effect
#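 Here the parasites carry a stable luciferase gene and grow inside erythrocytes in Albumax-based RPMI medium with compound for one erythrocytic cycle. Activity is scored as loss of luminescent signal.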
# HCV inhibitor: inhibitors of hepatitis C virus infection. Huh7.5.1 HCVcc-Cre infection, luciferase reporter, 44 h. Potency, µM (highest dose often 41.8 µM), without a hit: top-dose activity change, negative = inhibition, hits mostly inhibitors. 3.4% of 340,000 active. AID 651820; note: potency is the fitted concentration of half-maximal effect; % is set by controls: 0 for no effect and ±100 for the full control effect
#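 Compounds are dispensed onto cells plated 4 h earlier at 1,000 per well, with HCVcc-Cre virus (about 0.5 moi) added next. Following 44 h of culture, luminescent signal is measured for 15 sec after 15 min with substrate at room temperature.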
# Pf growth 96h: inhibits malaria parasite growth, 96 h; P. falciparum luciferase reporter growth, 96 h; 6.9% of 320,000 active; Potency, µM (highest dose often 28.7 µM), inactives show at the top dose activity change, negative = inhibition, usual class: inhibitors; note: potency is the fitted concentration of half-maximal effect; % is set by controls: 0 for no effect and ±100 for the full control effect
#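 Two-generation exposure (96 h) targets delayed-death phenotype. Reporter parasites carrying integrated firefly luciferase, in red cells at 2% hematocrit and 0.05% parasitemia final, kept at 37 C, 5% CO2; luminescence loss indicates inhibition.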
# Cycloheximide cs: counter-screen for Shiga toxin inhibitors: cycloheximide protein synthesis inhibition; cell reporter, cycloheximide protein synthesis inhibition counterscreen; max response, %; 12% of 300,000 active; AID 2314; in the data active = max response mostly above about 13%, no sharp cut-off; inactive = mostly below about 14%; note: read at 38.3 µM for the half of the compounds with a filed dose; 0% is about no effect
# Shiga toxin inh: Shiga toxin inhibition; Vero cells, Shiga toxin protein synthesis inhibition reporter; inhibition, % at 38.7 µM; 9.2% of 290,000 active; in the data active = inhibition mostly above about 28%, no sharp cut-off; inactive = mostly below about 43%; note: 0% is about no effect
# HCMV inh: inhibitors of human cytomegalovirus; HFF cells, HCMV-luciferase reporter, 72 h; hits give low values; activity change, negative = inhibition, % at 57.5 µM; 4.5% of 410,000 active; in the data active = activity change below about -60%; inconclusive = no clear call, values can overlap the other calls; inactive = above about -39%; note: % is set by controls: 0 for no effect and ±100 for the full control effect
#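 Two-dose cell screen: HFF monolayers treated with compounds and infected with luciferase-expressing HCMV at 1 PFU/cell, 72 h at 37C, then lysed for luciferase measurement.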
# Active calls of the source: *; ? = inconclusive; · = no result given; [ ] = another dose, or the depositor's remark. In the library only some 21% were active in any assay of this set; here they are far more common. Unless noted, calls come from the whole dose curve; as a rule, active = well fitted inhibition curve with a large enough effect; inconclusive = small, poorly fitted or top-dose-only effect, or another doubt; inactive = no such curve, though single readings can be large or run the other way.
SMILES,Pf growth 48h,HCV inhibitor,Pf growth 96h,Cycloheximide cs,Shiga toxin inh,HCMV inh
CC1CCN(c2nc3ccc(C(=O)NCc4ccc(Cl)cc4)cc3s2)CC1,·,·,·,·,·,40.3
Cc1ccnc2nc(C(=O)NC3=NCCS3)nn12,41.6%,3.9%,?,2.6,12.2,33.9
O=C(Nc1nc(-c2ccccn2)cs1)c1ccccc1-n1cnnn1,?,?,1.65µM*,10.4*,5.5,-91.9*
O=S(Cc1ccc(Br)cc1)Cc1nnc(SCc2ccc(Br)cc2)n1-c1ccccc1 (stereo not drawn),?,5.01µM*,?,-5.1,-12.1,-80.1*
COCCn1c(C)cc(O)c(C(c2ccc(Cl)cc2)N2CCCCC2)c1=O (stereo not drawn),·,·,·,·,·,1.6
COc1ccc(C(=O)c2ccc(CC(=O)O)s2)cc1,6.57µM*,7.5%,?,5.9,9.1,-16.1
Cc1ccc(S(=O)(=O)Nc2ccc3c(c2)C(=O)N([C@@H](C)CO)C[C@@H](C)[C@@H](CN(C)C(=O)NC2CCCCC2)OCCCC[C@H](C)O3)cc1,·,·,·,·,·,-3.7
Cc1ccc(-n2nc(CO)c(C(=O)NCCCCc3ccccc3)n2)cc1C,·,·,·,·,·,-19.8
CC(C)C[C@@H](CN1CCC[C@H]1CN1C(=O)C(=O)NC[C@@H]1Cc1ccccc1)N1C[C@H](Cc2ccc(O)cc2)N(CC2CCCCCC2)C(=O)C1=O,·,·,·,·,·,-103.0*
Cc1ccc(CSc2nc(=O)c3c(n2C)NC(=O)CC3c2ccc(OC(C)C)cc2)cc1 (stereo not drawn),·,·,·,·,·,5.7
COc1cc(Cl)ccc1OCc1cc(C(=O)NC(C)Cc2cccnc2)no1 (stereo not drawn),7.9%,7.1%,13.6%,48.4*,53.2*,37.8
COc1ccc(Cl)cc1Nc1nc(-c2sc(NC(=O)CC(C)C)nc2C)cs1,10.4µM*,11.2µM*,9.28µM*,-1.4,-12.1,-2.1
C=CCNc1nc(Cl)nc(Nc2ccc(OC)cc2)n1,?,-3.9%,49.0%,22.4*,64.0*,59.8
CC1(C)CC(=O)C2=C(C1)NC1=C(C(=O)c3ccccc31)C2c1ccccc1 (stereo not drawn),13.1µM*,?,?,-2.3,-6.9,?
Cc1cccc(-n2ncc3c(N4CC(C)CC(C)C4)ncnc32)c1 (stereo not drawn),·,?,-91.1%,39.2*,79.5*,-3.6
CCCCOc1ccc(-c2nc(SCC(N)=O)n[nH]2)cc1,100.6%,16.9%,186.2%,33.7*,47.7,20.4
CCCOc1c(Br)cc(C2C3=C(CCCC3=O)N(CC)C3=C2C(=O)CCC3)cc1OC,?,-23.4%,0.0%,-7.5,-5.5,?
CCOc1ccc(C2C(C#N)=C(C)NC3=C2C(=O)c2ccccc23)cc1 (stereo not drawn),·,-10.4%,9.28µM*,-2.7,-8.8,?
CC(C)C(NS(=O)(=O)c1cccc2nsnc12)C(=O)NC1CCCCC1 (stereo not drawn),15.3%,4.9%,10.4µM*,8.5,-7.8,?
Cc1ccccc1C(=O)c1c[nH]c(C(=O)NCc2ccco2)c1,11.2%,-6.3%,-5.6%,-3.1,-9.6,29.2
CCC(=O)Nc1ccc(CC)cc1-c1nc2ccccc2n(Cc2ccccc2)c1=O,·,·,·,·,·,13.7
O=C(NC(=S)Nc1ccccc1O)c1ccc(-c2ccc(Cl)cc2)o1,7.2%,8.2%,0.0%,-2.4,-3.8,-3.2
CCc1ccc2c(c1)C(c1ccc([N+](=O)[O-])cc1)=NNC(c1ccc(F)cc1)=N2,42.2%,0.0%,?,24.0*,63.5*,2.2
CC1CCCN(C(=O)Nc2ccc([N+](=O)[O-])cc2)C1 (stereo not drawn),·,·,·,·,·,-17.2
CCCCN1C(=N)C(CC)(CC)C(=O)NC1=O,7.1%,-4.2%,14.7µM*,-2.9,-13.1,-23.6
SMILES,Pf growth 48h,HCV inhibitor,Pf growth 96h,Cycloheximide cs,Shiga toxin inh,HCMV inh
O=C(Cn1c(=O)n(-c2ccccc2Cl)c(=O)c2sc3ccccc3c21)NC1CCCCC1,·,·,·,·,·,11.0
CCOC(=O)CCn1nnc(N)n1,4.5%,1.7%,10.4µM*,-2.9,3.6,0.0
CN(C)/C=C/c1oc2ccc(O)cc2c1[N+](=O)[O-],54.1%,-28.2%,39.2%,36.9,146.3*,-24.1
Cc1ccsc1C(=O)OCc1nnc(-c2ccccc2)o1,·,0.1%,·,·,·,-16.1
CCc1ccc(OCC(=O)Nc2nnc(-c3ccco3)s2)cc1,31.9%,5.2%,10.4%,-3.1,-4.2,0.0
CCCOc1ccc(C(=O)NCC(C)(C)N2CCOCC2)cc1,-4.3%,9.8%,2.3%,-1.2,-9.2,22.8
O=c1sc2ccccc2n1COc1ccc(Cl)cc1,·,-18.7%,20.8%,35.0*,71.8,-22.6
COc1ccc(-c2nc3ccccc3c(=O)n2-c2cccnc2)cc1,1.9%,6.6%,?,-3.7,-17.9,-77.0*
CCn1c(CNC(=O)c2ccccc2F)cc2ccccc21,?,-7.1%,1.7%,23.6*,142.0*,50.1
C=CCCC(=O)Nc1nc(C)c(-c2csc(Nc3cc(Cl)ccc3OC)n2)s1,?,?,?,-2.0,-17.9,-29.2
CCc1nn2c(=O)cc(COC(=O)c3ccccc3NC(=O)c3cccs3)nc2s1,·,·,·,·,·,51.5
COc1ccccc1C(=O)OCC(=O)Nc1ccccc1OC(F)F,2.1%,-5.6%,84.0%,14.1,-4.9,8.5
CCc1ccccc1N1CC23C=CC(O2)C(C(=O)OCC(C)C)C3C1=O (stereo not drawn),·,9.7%,3.7µM*,-2.5,16.9,10.9
Cn1nnc(NC(=O)c2ccc(C(C)(C)C)cc2)n1,9.28µM*,2.8%,-0.1%,46.0*,45.1*,19.0
C=CCNc1nc(Nc2ccc(-c3nc4ccccc4o3)cc2)nc(N2CCOCC2)n1,·,?,4.65µM*,6.1,23.8,-7.2
COc1ccccc1Oc1ccc2c(c1)C(=O)N(c1cccc3ncccc13)C2=O,12.7%,?,184.5%,41.4*,65.8*,-18.6
CN1CCN(c2nc(Nc3cccc(C(F)(F)F)c3)nc(N3CCOCC3)n2)CC1,2.08µM*,?,0.5%,-3.3,-6.9,-17.6
CCc1cc2c(nc1CC)CCN(CC/C(C)=N/O[C@@H](C)c1cc(-c3c(C)cc(C)cc3C)no1)C2,?,-17.9%[8.37 µM],7.38µM*,1.0,-13.7,·
CC(C)(C)OC(=O)N1CCC(C(=O)Nc2cccc(C(=O)NCCCCc3ccccc3)c2)CC1,·,?,·,·,·,-3.0
Cn1nnc(NC(=S)NC(=O)c2ccc3ccccc3c2)n1,·,·,·,·,·,-67.2*
COc1ccc(NC(=O)CCn2nnc(-c3ccc(C)cc3)n2)cc1OC,4.3%,?,?,-2.2,-3.5,-35.7
CCN(CC)S(=O)(=O)c1ccc2oc(Nc3ccccc3)nc2c1,12.2%,?,?,30.2*,78.8*,-14.5
COc1cccc(/C=N/n2cnc3ccccc32)c1OC,·,-15.6%,126.5%,30.6*,70.7,178.6
COc1ccc(N2C(=O)C(=O)N(c3ccc(OC)cc3)P2(=O)N(CCCl)CCCl)cc1,·,8.9%,·,·,·,-74.8*
O=C(Cn1nc(-c2ccc(Cl)cc2)c2ccccc2c1=O)Nc1cccc(C(F)(F)F)c1,·,·,·,·,·,-9.5
